Experimental data reported in PubChem BioAssay (NCI).
Compounds without any hit were thinned out: in the full panel of roughly 83,000, 20% have a hit.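 In brief: 96-well plates, 48 h treatment, single concentration, percent growth endpoint.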 The source made the active and inactive calls. Rule for the calls: active = growth percent below 10; inactive = the rest.

Columns and labels:
Assay in all cases: NCI-60 one-dose screen, 48 h (100 = growth as untreated, 0 = no growth, -100 = all killed)
NCI-H226 lung = settings: 10 µM unless noted
NCI-H322M lung = settings: 10 µM unless noted
NCI-H522 lung = settings: 10 µM unless noted
SNB-19 CNS = settings: 10 µM unless noted
U251 CNS = settings: 10 µM unless noted
EKVX NSCLC = settings: 10 µM unless noted
TK-10 renal = settings: 10 µM unless noted
CCRF-CEM leukemia = settings: 10 µM unless noted
SR leukemia = settings: 10 µM
SK-OV-3 ovarian = settings: 10 µM unless noted
HS 578T breast = settings: 10 µM unless noted
T-47D breast = settings: 10 µM unless noted
BT-549 breast = settings: 10 µM
MCF7 breast = settings: 10 µM unless noted
HCC-2998 colon = settings: 10 µM unless noted
HOP-92 NSCLC = settings: 10 µM unless noted
RPMI-8226 leukemia = settings: 10 µM unless noted
IGROV1 ovarian = settings: 10 µM

Measured: growth

c1cnc2c(c1)ccc1ncccc12
inactive: NCI-H226 lung 100% | NCI-H322M lung 123% | NCI-H522 lung 93.8% | SNB-19 CNS 95.7% | U251 CNS 105% | EKVX NSCLC 94.2% | TK-10 renal 114% | CCRF-CEM leukemia 95.6% | SR leukemia 110% | SK-OV-3 ovarian 104% | HS 578T breast 159% | T-47D breast 111% | BT-549 breast 106% | MCF7 breast 107% | HCC-2998 colon 119%

Cc1ccc2oc(=O)c3c(c2c1)OC(N)=C(C#N)C3c1ccco1 (centres undefined)
inactive: NCI-H226 lung 91.9% | NCI-H322M lung 98.8% | HOP-92 NSCLC 102% | NCI-H522 lung 91.6% | SNB-19 CNS 96.9% | EKVX NSCLC 94.9% | CCRF-CEM leukemia 96.4% | SR leukemia 107% | RPMI-8226 leukemia 100% | IGROV1 ovarian 104% | HS 578T breast 93.5% | BT-549 breast 98.8%

O=C1NC2(CCNCC2)Nc2ccccc21
inactive: NCI-H226 lung 97.7% | NCI-H322M lung 109% | HOP-92 NSCLC 107% | NCI-H522 lung 97.5% | SNB-19 CNS 96.2% | U251 CNS 91.2% | EKVX NSCLC 109% | TK-10 renal 98.3% | CCRF-CEM leukemia 94.9% | SR leukemia 86.9% | IGROV1 ovarian 113% | HS 578T breast 102% | T-47D breast 109% | BT-549 breast 108% | MCF7 breast 107% | HCC-2998 colon 103%

CCCCCN(CCCCC)CC(O)c1ccc(C)c(Cl)c1 (centres undefined)
inactive: NCI-H226 lung 84.4% | NCI-H322M lung 102% | NCI-H522 lung 83.5% | SNB-19 CNS 98% | U251 CNS 92.4% | EKVX NSCLC 95.2% | TK-10 renal 98.5% | CCRF-CEM leukemia 99% | SR leukemia 92.4% | RPMI-8226 leukemia 91.8% | SK-OV-3 ovarian 94.3% | IGROV1 ovarian 92.2% | HS 578T breast 102% | T-47D breast 91.2% | BT-549 breast 107% | HCC-2998 colon 107%
